Assay outcomes as filed in PubChem.
Peg3 prom inh = Peg3 promoter-driven luciferase inhibitors, primary screen, cell-based, HeLa, luciferase luminescence. HeLa PEG-Prom luciferase reporter, overnight. inhibition, % at 20 µM. 360,000 tested, 1.7% active. AID 588405, 2011;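 active = inhibition of at least 50% at 20 µM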
PAX8 inh HTS = inhibitors of PAX8-driven TPO luciferase reporter, primary screen, RMG-I cells, single concentration. SteadyGlo, 24 h. 360,000 tested, 1.2% active. inhibition, % at 12.6 µM. AID 652154, 2013;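 active = mean replicate inhibition at least 60% with every replicate also reaching 60%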;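 note: luciferase light reporting Pax8 driven TPO promoter activity; plate controls were median of neutral control wells for no effect and mitoxantrone controls for full effect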
Shn3 3UTR inh = reduction of Shn3 3'UTR firefly luciferase signal, primary screen, Schnurri-3 inhibitor project, cell-based, Clone20 osteoblasts, set 2; Clone20 osteoblast Shn3 3'UTR firefly luciferase, 24 h; AID 588674, 2011; inhibition, % at 12.5 µM; 360,000 tested, 0.52% active;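 active = mean inhibition of at least 75% with every replicate also reaching 75%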;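 note: 0% = median of neutral control wells and 100% = pilot-screen positive control compound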
EWS-Fli block = EWS/Fli-driven NR0B1 reporter inhibitors, primary screen, A673 cells, NR0B1 luciferase, luminescence, MLPCN library; viability-normalised; inhibition, % at 12.6 µM; 350,000 tested, 0.67% active; AID 651661, 2012;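 active = mean inhibition of at least 50% after viability correction, with every replicate also passing that limit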;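 note: firefly luciferase signal divided by Alamar Blue viability fluorescence both relative to DMSO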
TRPM1 prom inh = inhibitors of MITF-dependent TRPM1 promoter reporter, primary screen, cell-based, SK-MEL-5, single point, luciferase. SK-MEL-5 TRPM1 promoter luciferase, 24 h. 330,000 tested, 0.83% active. AID 488899, 2010. inhibition, % at 12.5 µM;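 active = mean inhibition across replicates of 60% or more, whatever share of single replicates reaches that level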
ABHD5 PLIN5 PPI = ABHD5-PLIN5 interaction inhibitors, primary screen, cell lysate, split luciferase complementation, luminescence | 360,000 tested, 0.78% active | inhibition, % at 4 µM | Split G. princeps luciferase complementation, 4 h | Perilipin-5 (Homo sapiens) + 1-acylglycerol-3-phosphate O-acyltransferase ABHD5 (Homo …;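 active = inhibition above the mean inhibition across every tested compound plus 3 SD, cut at about 22% in these data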;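 note: 0% = DMSO only wells and the 100% control is not disclosed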
Target sequence (Q00G26 whole entry, looked up): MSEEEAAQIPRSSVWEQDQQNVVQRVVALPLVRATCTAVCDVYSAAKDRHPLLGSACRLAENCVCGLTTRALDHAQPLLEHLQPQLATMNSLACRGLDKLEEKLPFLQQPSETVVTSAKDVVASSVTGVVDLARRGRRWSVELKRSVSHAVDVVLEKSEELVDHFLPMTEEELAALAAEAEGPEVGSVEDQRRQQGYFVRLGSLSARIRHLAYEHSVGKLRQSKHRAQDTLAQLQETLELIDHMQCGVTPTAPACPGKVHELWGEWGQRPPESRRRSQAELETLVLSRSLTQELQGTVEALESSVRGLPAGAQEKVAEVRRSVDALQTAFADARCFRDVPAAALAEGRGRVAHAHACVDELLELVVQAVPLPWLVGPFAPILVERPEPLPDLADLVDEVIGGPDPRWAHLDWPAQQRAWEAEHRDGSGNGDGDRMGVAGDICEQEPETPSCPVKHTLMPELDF
Target sequence (Q8WTS1 whole entry, looked up): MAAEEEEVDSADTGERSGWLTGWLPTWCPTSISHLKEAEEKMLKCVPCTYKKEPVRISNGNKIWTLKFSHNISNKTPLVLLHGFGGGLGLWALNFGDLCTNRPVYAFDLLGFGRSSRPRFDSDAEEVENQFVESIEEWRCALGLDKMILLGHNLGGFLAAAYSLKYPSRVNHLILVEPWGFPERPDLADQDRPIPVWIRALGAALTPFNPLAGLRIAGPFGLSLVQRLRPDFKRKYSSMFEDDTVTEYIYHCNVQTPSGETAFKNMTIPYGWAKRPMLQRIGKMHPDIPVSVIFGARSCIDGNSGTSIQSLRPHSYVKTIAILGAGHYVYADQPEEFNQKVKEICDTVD
An asterisk follows results filed as active. Only some compounds are listed: those with a hit (about 3% of all), similar ones and a draw of the others.

What do the screens show for `Cc1noc(/C=C/c2ccco2)c1S(=O)(=O)N1CCC(C(=O)N2CCc3ccccc3C2)CC1`?
Peg3 prom inh: 16; Shn3 3UTR inh: -2; TRPM1 prom inh: 10; ABHD5 PLIN5 PPI: 22*

How did CC[C@@H](C)[C@H](CN[C@H](CNC)C(C)C)NC[C@@H](C)c1ccc(CC(C)C)cc1 do in these assays?
Peg3 prom inh: 99*; PAX8 inh HTS: 43; Shn3 3UTR inh: 67; EWS-Fli block: 47; TRPM1 prom inh: 100*; ABHD5 PLIN5 PPI: 13

What do the screens show for `CC(C)(C)C1=CC(O)(c2ccccc2)C=C(C(C)(C)C)C1=O`?
Peg3 prom inh: 78*; PAX8 inh HTS: 14; Shn3 3UTR inh: 7; EWS-Fli block: 26; TRPM1 prom inh: 6; ABHD5 PLIN5 PPI: -9

How did CC1(C)CC[C@]2(C(=O)O)CC[C@]3(C)C(=CC[C@@H]4[C@@]5(C)CC[C@H](O[C@@H]6O[C@H](C(=O)O)[C@@H](O)[C@H](O[C@@H]7OC[C@H](O)[C@H](O)[C@H]7O)[C@H]6O)C(C)(C)[C@@H]5CC[C@]43C)[C@@H]2C1 do in these assays?
Peg3 prom inh: 59*; PAX8 inh HTS: 101*; Shn3 3UTR inh: 71; EWS-Fli block: inconclusive; TRPM1 prom inh: 6; ABHD5 PLIN5 PPI: -7

What do the screens show for `O=C1N(c2ccccc2)C[C@@H]2C[C@@H](c3cc4ccccc4o3)N3CCC[C@@]123`?
Peg3 prom inh: 105*; PAX8 inh HTS: 98*; Shn3 3UTR inh: 97*; EWS-Fli block: 39; TRPM1 prom inh: 40; ABHD5 PLIN5 PPI: 1

How did C/C=C/c1ccc2c(c1)O[C@@H](CN(C)C(=O)Nc1ccc(F)cc1)[C@H](C)CN([C@H](C)CO)S2(=O)=O do in these assays?
EWS-Fli block: 16

How did C[C@@H]1CN([C@H](C)CO)C(=O)Cc2cc(NC(=O)Nc3ccc(C(F)(F)F)cc3)ccc2O[C@@H]1CN(C)S(=O)(=O)c1ccc(F)cc1 do in these assays?
PAX8 inh HTS: 7; EWS-Fli block: 1

How did O=C(NCc1ccc2c(c1)OCO2)[C@@H]1[C@@H](CO)[C@@H]2Cn3c(cccc3=O)[C@H]1N2Cc1cncnc1 do in these assays?
PAX8 inh HTS: 7; EWS-Fli block: 7

What do the screens show for `COc1ccc(C(=O)c2coc(-c3ccccc3C(=O)O)c2C(=O)O)cc1`?
Peg3 prom inh: 0; PAX8 inh HTS: -4; Shn3 3UTR inh: -8; TRPM1 prom inh: 6; ABHD5 PLIN5 PPI: 3

What do the screens show for `COc1ccc(CN(C)C[C@@H]2OCCCC[C@@H](C)Oc3ccc(NC(=O)Nc4ccc(C(F)(F)F)cc4)cc3C(=O)N([C@@H](C)CO)C[C@H]2C)cc1`?
PAX8 inh HTS: 98*; EWS-Fli block: 71*

What do the screens show for `Cc1ccc(NC(=O)c2nc[nH]c2C(=O)NCCCNC(=O)c2[nH]cnc2C(=O)Nc2ccc(C)cc2)cc1`?
Peg3 prom inh: 84*; Shn3 3UTR inh: 16; TRPM1 prom inh: -26; ABHD5 PLIN5 PPI: -9

How did CCCNC(=O)N1[C@@H](CO)[C@@H]2c3ccccc3N(C(=O)Nc3ccc(F)cc3)C[C@@H]21 do in these assays?
PAX8 inh HTS: -26; EWS-Fli block: -2

How did C[C@@H]1CN([C@@H](C)CO)C(=O)c2cccc(NS(=O)(=O)c3ccc(F)cc3)c2O[C@@H]1CN(C)Cc1ccc(-c2ccccc2)cc1 do in these assays?
PAX8 inh HTS: 75*; EWS-Fli block: 22

How did C[C@H](CO)N1C[C@H](C)[C@@H](CN(C)Cc2ccc(C(F)(F)F)cc2)Oc2ccc(NC(=O)c3ccncc3)cc2CC1=O do in these assays?
PAX8 inh HTS: -2; EWS-Fli block: 3

How did O=C(Nc1ccc(F)cc1)c1nn(-c2ccccc2)c(=O)cc1Cl do in these assays?
Peg3 prom inh: 99*; PAX8 inh HTS: 19; Shn3 3UTR inh: 34; EWS-Fli block: 11; TRPM1 prom inh: -7; ABHD5 PLIN5 PPI: 19

How did CO[C@H]1CN(C)C(=O)c2cc(NS(C)(=O)=O)ccc2OC[C@@H](C)N(C(=O)CC2CC2)C[C@@H]1C do in these assays?
PAX8 inh HTS: -21; EWS-Fli block: -2

How did C[C@H]1CN([C@@H](C)CO)S(=O)(=O)c2ccc(-c3cccc(C(=O)N(C)C)c3)cc2O[C@@H]1CN(C)Cc1ccc2c(c1)OCO2 do in these assays?
PAX8 inh HTS: 47; EWS-Fli block: 28
